# PI5P4Ka inh: qHTS for Inhibitors of phosphatidylinositol 5-phosphate 4-kinase (PI5P4K); PI5P4Kalpha enzyme, ADP-Glo luminescence, 60 min; hits give low values; max response, %; AID 652105, 2013; actives 1.2% (n = 330,000); Phosphatidylinositol 5-phosphate 4-kinase type-2 alpha (Homo sapiens), P48426; active means max response of -50% or lower; inconclusive means between -30% and -50%; inactive means -30% or higher; further: value at the top dose of about 77 µM; on the % scale 0 is the no-effect control and ±100 the full control effect
#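 Reactions run in 0.038 M HEPES pH 7.4, 0.28 mM EGTA, 0.1% CHAPS and 5% DMSO, with PI5P4Kalpha, substrate, compound and 5 microM ATP final, one hour at room temperature. Readout is ADP-Glo luminescence.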
# PLK1 PBD block: qHTS for Inhibitors of PLK1-PDB (polo-like kinase 1 - polo-box domain): Primary Screen. Potency, µM, inactives show max response, negative = inhibition, hits mostly inhibitors. Plk1 PBD binding of FITC phosphopeptide, fluorescence polarization. AID 720504, 2013. Serine/threonine-protein kinase PLK1 (Homo sapiens), P53350. actives 2.8% (n = 360,000); further: potency means the concentration at half of the fitted maximal effect; series mostly up to about 57 µM; on the % scale 0 is the no-effect control and ±100 the full control effect; nearly all actives have a fitted effect of over 65% in size
# G9a inh: qHTS Assay for Inhibitors of Histone Lysine Methyltransferase G9a; Histone-lysine N-methyltransferase EHMT2 (Homo sapiens), Q96KQ7; G9a H3K9 monomethylation, AlphaScreen, 2 h; Potency, µM (titrated, usually from 102 µM), without a hit: at the top dose activity, negative = inhibition, most hits filed as inhibitors; actives 8.8% (n = 350,000); AID 504332, 2011; further: potency means the concentration at half of the fitted maximal effect; on the % scale 0 is the no-effect control and ±100 the full control effect; nearly all actives have a fitted effect of over 75% in size
# Target sequence (Q96KQ7 913-1193 limits assumed): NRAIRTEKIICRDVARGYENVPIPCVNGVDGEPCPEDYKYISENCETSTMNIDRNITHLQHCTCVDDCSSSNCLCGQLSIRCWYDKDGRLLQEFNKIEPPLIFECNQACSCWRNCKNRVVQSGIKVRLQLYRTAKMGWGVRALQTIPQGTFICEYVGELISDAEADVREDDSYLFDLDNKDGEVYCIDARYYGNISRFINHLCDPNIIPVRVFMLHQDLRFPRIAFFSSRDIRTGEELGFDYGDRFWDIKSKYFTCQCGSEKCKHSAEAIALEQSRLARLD
#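 Readings reflect AlphaScreen signal from monomethyl-H3K9 antibody detection. HMT at 20 nM; substrate b-H3K9 500 nM; cofactor SAM 20 uM; 2 h RT reaction; compounds tested as titrations in qHTS with 15 min preincubation.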
# JMJD2A Tudor inh: qHTS Assay for Inhibitors of JMJD2A-Tudor Domain; actives 4.4% (n = 390,000); Potency, µM (highest dose often 114 µM), for inactives: at the highest dose activity change, negative = inhibition, usual class: inhibitors; Lysine-specific demethylase 4A (Homo sapiens), O75164; AlphaScreen JMJD2A-Tudor / H3K4me3 peptide binding; further: potency means the concentration at half of the fitted maximal effect; on the % scale 0 is the no-effect control and ±100 the full control effect; nearly all actives have a fitted effect of over 50% in size
# HP1b chromo inh: HTS for Inhibitors of HP1-beta Chromodomain Interactions with Methylated Histone Tails | AlphaScreen HP1-beta / biotin-H3K9me3 peptide binding | Potency, µM (top dose mostly 114 µM), for inactives: top-dose activity change, negative = inhibition, most hits filed as inhibitors | Chromobox protein homolog 1 (Homo sapiens), P83916 | actives 0.56% (n = 390,000) | AID 540317, 2011; further: potency means the concentration at half of the fitted maximal effect; nearly all actives have a fitted effect of over 70% in size
# Target sequence (P83916 whole entry, looked up): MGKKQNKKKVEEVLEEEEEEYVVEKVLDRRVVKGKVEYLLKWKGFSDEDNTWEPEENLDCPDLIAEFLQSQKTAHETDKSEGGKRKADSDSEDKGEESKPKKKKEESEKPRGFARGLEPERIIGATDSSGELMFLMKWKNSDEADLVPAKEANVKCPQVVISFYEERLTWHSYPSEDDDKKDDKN
#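 HP1-beta protein (50 nM final) preincubated 30 min at room temperature with biotinylated H3(1-18)K9me3 peptide (50 nM) in PBS pH 7.4, 0.01% Tween-20, then compound added for 30 min. AlphaScreen streptavidin donor/nickel chelate acceptor beads (10 ug/mL final), 30 min dark, luminescence read.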
# BAZ2B block: qHTS Assay for Inhibitors of BAZ2B. AlphaScreen BAZ2B-H3K14Ac peptide displacement. actives 4.4% (n = 360,000). AID 504333, 2011. Bromodomain adjacent to zinc finger domain protein 2B (Homo sapiens), Q9UIF8. Potency, µM (doses to about 114 µM), inactives show top-dose activity change, negative = inhibition, usual class: inhibitors; further: potency means the concentration at half of the fitted maximal effect; on the % scale 0 is the no-effect control and ±100 the full control effect; nearly all actives have a fitted effect of over 60% in size
#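 Compounds, titrated to a top concentration of 110 uM, were incubated 30 min at room temperature with preformed BAZ2B/acetyl-K14 H3 peptide complex (50 nM each). Proximity signal was measured by AlphaScreen after 20 min with beads.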
# Numbers without * were called inactive; ? = inconclusive; . = not tested or not shown; ! = not active in a repeat; [ ] = remark or other dose. Hits are enriched below; roughly 12% of the tested compounds scored in any of these assays. Unless noted, the call rests on the fitted dose curve; in most records, active means well fitted curve in the direction sought with a large enough effect; inconclusive means small, poorly fitted or top-dose-only effect, or another doubt; inactive means no such curve, though single readings can be large; an effect the other way counts as inactive or inconclusive.
SMILES,PI5P4Ka inh,PLK1 PBD block,G9a inh,JMJD2A Tudor inh,HP1b chromo inh,BAZ2B block
O=C1CC[C@@H](O)CCN1CC[C@H](Sc1ccccc1)c1ccccc1,-7.4,-20.3%,5.8%,-21.7%,27.0%,0.6%
CCc1ccc(-c2nc(SCC(=O)NC3CC3)n[nH]2)cc1,6.5,-0.8%,44.7µM*,-6.2%,2.4%,10.5%
Cc1cccc(C)c1NC(=O)CNC(=O)c1ccc2c(c1)NC(=O)CS2,3.6,2.8%,.,-11.6%,20.1%,.
NC(=O)NC(=O)C(Nc1ccc(N2CCCCC2)cc1)c1ccccc1 (configuration not stated),0.4,0.1%,15.8µM*,?,?,?
COc1ccc(N2CC(C(=O)Nc3nnc(C4CCCCC4)s3)CC2=O)cc1 (configuration not stated),-16.0,29.9µM*,-7.1%,22.4µM*,-3.6%,-10.7%
Cc1cc(Cl)ccc1NC(=O)COC(=O)CCNS(=O)(=O)c1ccccc1,-3.8,0.0%,1.9%[12.7 µM],1.7%,44.2%,6.0%
CCOc1ccccc1N(C)C(=O)CCS(=O)(=O)c1ccc2c(c1)NC(=O)C(C)S2 (configuration not stated),-23.9,26.7µM*,7.4%,?,3.2%,-23.3%
O=C(COc1ccc(-c2ccccc2)cc1)N1CCCC1,-1.4,-4.2%,35.5µM*,-9.2%,22.1%,?
Cc1cccc(N2CCN(C(=O)Cn3c(C)c4cnn(-c5ccccc5)c(=O)c4c3C)CC2)c1C,.,.,-24.4%[59 µM],-32.9%,13.1%,?
COC(=O)c1c(-c2cccs2)csc1NC(=O)c1cc(OC)c(OC)c(OC)c1,.,.,?,89.1µM*,?,?
CCN(c1ccccc1)S(=O)(=O)c1nnc(NC(=O)C(C)Oc2ccccc2)s1 (configuration not stated),.,.,?,?,-36.2%,?
S=c1[nH]nc(-c2ccco2)n1C1CCCCC1,-8.6,-8.3%,2µM*,3.16µM*,?,-11.7%
COC(=O)Sc1nc(N2CCOCC2)c2c(c1C#N)CC(C)(C)OC2,-12.0,-14.8%,7.94µM*,?,62.9%,10.2%
CC1(C)Cc2c(C#N)c(OCC(=O)c3ccccc3)nc(-c3ccoc3)c2CO1,-8.6,26.7µM*,?,-19.8%[57.1 µM],?,3.1%
CCOC(=O)CN1NC2(CCCCC2)NC1=S,-28.8,-11.3%,?,17.8µM*,-19.8%,-5.6%
COc1ccc(N(C(=O)c2ccncc2)S(=O)(=O)c2cccc([N+](=O)[O-])c2)cc1,4.6,?,79.4µM*,?,27.7%,-36.0%
CCNC(=O)CSc1nnc(-c2ccccc2)n1-c1ccc(OCC)cc1,.,1.9%,50.1µM*,-1.3%,25.8%,?
O=[N+]([O-])c1cc(C(F)(F)F)cc([N+](=O)[O-])c1NCc1cccnc1,1.4,-7.1%,50.1µM*,-33.2%,-19.5%,-27.8%
COc1ccccc1N1CCN(/N=C\c2cccnc2)CC1,-0.4,-4.1%,39.8µM*,?,16.8%,79.4µM*
CCOc1ccccc1C1C(C#N)=C(N)N(N(C)C)C2=C1C(=O)CCC2 (configuration not stated),-6.8,3.8%,8.8%,1.7%,24.7%,0.2%
COc1cccc2sc(N(CCN(C)C)C(=O)c3ccc4c(c3)CCCC4)nc12,4.3,-7.4%,?,?,-19.1%,?
CCn1nnnc1NC(=O)c1ccc2ccccc2c1,3.9,-5.0%,.,-7.2%,26.7%,0.2%
Cc1ccc(S(=O)(=O)N2CCC(C(=O)N[C@H](C(=O)NC3CCS(=O)(=O)C3)C(C)C)CC2)cc1 (some centres not stated),5.8,-2.0%,-39.9%[12.7 µM],-4.1%,51.7%,-5.4%
CN1CCCN(C2C3CC4CC(C3)CC2C4)CC1 (configuration not stated),8.7,2.4%,10µM*,1µM*,?,?
COc1cccc(CNC(=O)c2cnc3c(-c4ccc(F)cc4)c(C)nn3c2C)c1,.,.,8.9%[59 µM],5.0%,26.5%,-3.7%
SMILES,PI5P4Ka inh,PLK1 PBD block,G9a inh,JMJD2A Tudor inh,HP1b chromo inh,BAZ2B block
COc1ccc(CCNC(=O)CCc2cc(OC)c(OC)c(OC)c2)cc1,-0.5,-1.7%,3.2%,7.0%,59.4%,-1.7%
C=CCC[C@H](Cc1ccc(F)cc1)C(=O)OC[C@@H](NC(=O)[C@@H](CC=C)CC(=O)N(CCO)Cc1ccccc1)C(C)(C)C,4.3,-21.5%,.,-10.7%,20.1%,.
Cc1c(O)ccc2c(CC(=O)N[C@@H](Cc3ccc(O)cc3)C(=O)O)cc(=O)oc12,0.9,-17.7%,2.2%[2.33 µM],-6.8%,21.1%,-12.1%
COc1ccc(Oc2nc3c(c(=O)n(Cc4ccccc4Cl)c(=O)n3C)n2C)cc1,.,.,1.8%[59 µM],-8.9%,5.8%,?
COc1ccc(NC(=O)/C(C#N)=C/c2ccc(C)o2)cc1,.,.,-3.4%[59 µM],-17.6%,15.1%,-2.6%
CC1CCCN(CCOc2cccc(Oc3ccccc3)c2)C1 (configuration not stated),2.9,5.1%,8.91µM*,22.4µM*,?,56.2µM*
Cc1ccc(C)c(NC(=S)Nc2ncccc2C)c1,1.0,-14.9%,31.6µM*,31.6µM*,?,?
C=CCn1cc(/C=C/c2cc[n+](C)cc2)c2ccccc21,2.7,34.8%,50.1µM*,-12.2%,-5.1%,50.1µM*
COCCCNC(=O)c1cc2c(-c3cccc(OC)c3)nn(C)c2s1,-0.7,0.0%,21.6%,-14.1%,53.1%,2.4%
O=S1(=O)N[C@H](Cc2ccccc2)COc2cc(N3CCC[C@@H]3CO)ccc21,-4.3,-17.8%,.,.,.,.
O=C(/C=C/c1cccs1)Nc1scc(-c2ccccc2)c1C(=O)O,?,?,31.6µM*,7.08µM*,?,.
CS(=O)(=O)Nc1ccc([N+](=O)[O-])cc1Oc1ccccc1,-3.4,-6.7%,31.6µM*!,-16.3%,43.3%,-25.9%
Cc1ccc(-c2nnc(NC(=O)c3ccc4c(c3)OCCO4)o2)c(C)c1,.,.,52.1%[59 µM],-2.3%,30.9%[57 µM],5.7%
CN(CCC#N)C(=O)COC(=O)c1c2c(nc3ccccc13)/C(=C/c1ccco1)CC2,-67.9*,-14.8%,22.4µM*,89.1µM*,?,44.7µM*
Cc1ccc(C)c(NC(=O)C2CC3CCC2C3)c1 (configuration not stated),0.5,-17.6%,.,-8.6%,49.6%,-0.4%
Cc1ccc2nc(NC(=O)C3CCCN(S(=O)(=O)c4cnc[nH]4)C3)sc2c1 (configuration not stated),-0.7,-25.5%,?,-34.5%,-0.2%,8.5%
Cc1cc(C)cc(N(CCC#N)C(=O)CSc2ncnc3sccc23)c1,7.8,-3.4%,-1.0%[12.7 µM],-8.5%,14.9%,9.6%
O=C1NC(=Nc2ccc(Cl)cc2)/C(=C/c2ccco2)S1,?,0.0%,3.16µM*,11.2µM*,-0.9%,50.1µM*
O=C(O)C1CCCCC1C(=O)Nc1cccc2ccccc12 (configuration not stated),-1.9,-8.1%,11.2µM*,-13.5%,13.5%,-4.9%
